The nature of assay [1]: qHTS assay for small molecules that induce genotoxicity in human embryonic kidney cells expressing luciferase-tagged ATAD5 (AID 651632). Note: nearly all actives have a fitted effect of over 15% in size. A digest of the protocol:
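A rise in luciferase signal from ATAD5-tagged HEK293T cells marks genetic stress. Cells were exposed to compounds for 16 hr at 37C, 5% CO2, then luciferase was quantified after a 30 min room-temperature incubation with Amplite.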
Background: qHTS replaces the single test concentration by a dilution series.

The nature of assay [2]: qHTS assay for small molecule agonists of the p53 signaling pathway - cell viability (AID 651633; calls by dose curve; note: nearly all actives have a fitted effect of over 30% in size; note: potency is the fitted concentration of half-maximal effect). In outline: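 Viability counter-read: CellTiter-Glo luminescence (30 min, room temperature) in the same p53RE-bla plates. These plates had been exposed to compounds for 16 h at 37 C.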
The nature of assay [3]: qHTS assay for small molecule disruptors of the mitochondrial membrane potential - cell viability (AID 720634; calls by dose curve;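 note: human HepG2 liver cancer cells; series mostly up to about 83 µM; nearly all actives have a fitted effect of over 20% in size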). A digest of the protocol:
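Cytotoxicity was quantified from ATP content by CellTiter-Glo luminescence in the same wells as the MMP dye read-out. HepG2 (2,000 cells/well) were plated overnight and exposed to compounds for 1 hr at 37 C.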

Assay [4] in a line: qHTS assay to test for compound auto fluorescence at 535 nm (green) in HepG2 cells (AID 720675).
Assay [5] in a line: qHTS assay to test for compound auto fluorescence at 590 nm (red) in HEK293 cells (AID 720679). In outline: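 HEK293 cells (2,000/well, 10% dialyzed FBS) attached 4-5 hr, then dosed with compound or DMSO and incubated overnight at 37C, 5% CO2. Red fluorescence read at 540/590 nm, Rose Bengal sodium as reference fluorophore.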
Assay [6] can be described thus: qHTS assay to test for compound auto fluorescence at 460 nm (blue) in HEK293 cell free culture (AID 720681). A digest of the protocol:
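Blue fluorescence (Ex 405/Em 460 nm, triamterene-equivalent) was read immediately after pin transfer of compound or DMSO into medium (DMEM, 10% FBS) without cells.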

Assay [7] in a line: qHTS assay to test for compound auto fluorescence at 535 nm (green) in HEK293 cell free culture (AID 720682). In outline: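 Each library compound, or DMSO control, is added by pintool to medium alone, comprising DMEM and 10% FBS. Emission at 535 nm following 485 nm excitation is quantified against fluorescein.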
Assay [8] is described as follows: qHTS assay to test for compound auto fluorescence at 590 nm (red) in HepG2 cell free culture (AID 720684). In outline: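 No cells present: MEM + 10% FBS only. Compound pinned in, red label read (540/590 nm). Activity = fluorescence equivalent to Rose Bengal sodium.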
Assay [9] can be described thus: qHTS assay to test for compound auto fluorescence at 460 nm (blue) in HepG2 cell free culture (AID 720685). In outline:
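Cell-free plates of MEM plus 10% FBS received 23 nL compound or DMSO vehicle; blue-channel (405/460 nm) intensity scored against triamterene as reference fluorophore.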

Assay [10] can be described thus: qHTS assay to test for compound auto fluorescence at 535 nm (green) in HepG2 cell free culture (AID 720686).
Assay [11] is described as follows: qHTS assay to test for compound auto fluorescence at 460 nm (blue) in HepG2 cells (AID 720687). A digest of the protocol:
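Blue-channel autofluorescence (Ex/Em 405/460 nm, triamterene-equivalent) was measured after 1 hr compound exposure at 37 C, 5% CO2. Cells were HepG2, plated overnight at 37 C in MEM plus 10% FBS.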

Assay [12] is described as follows: qHTS assay to identify small molecule antagonists of the androgen receptor (AR) signaling pathway - cell viability counter screen (AID 743033; note: nearly all actives have a fitted effect of over 45% in size).
Assay [13] can be described thus: qHTS assay to identify small molecule antagonists of the androgen receptor (AR) signaling pathway using the MDA cell line - cell viability counter screen (AID 743041; note: nearly all actives have a fitted effect of over 45% in size; note: potency is the fitted concentration of half-maximal effect). In outline:
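Using the breast carcinoma line MDA-kb2 AR-luc, test chemicals were co-incubated with R1881 for 16 h; CellTiter-Fluor reagent, added at 15.5 h, provided a fluorescence measure of live cells.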

The nature of assay [14]: qHTS assay to identify small molecule antagonists of the estrogen receptor alpha (ER-alpha) signaling pathway - cell viability counter screen (AID 743074; calls by dose curve;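 note: HEK293 cells carrying ER-alpha-UAS-bla reporter stimulated with 17beta-estradiol; nearly all actives have a fitted effect of over 45% in size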; note: potency is the fitted concentration of half-maximal effect).
Assay [15] in a line: qHTS assay to identify small molecule antagonists of the estrogen receptor alpha (ER-alpha) signaling pathway using the BG1 cell line - cell viability counter screen (AID 743081).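 Note: compound given together with 17beta-estradiol as the ER stimulus; nearly all actives have a fitted effect of over 45% in size.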 Note: potency is the fitted concentration of half-maximal effect.
The target of a further assay is Aromatase (Homo sapiens) (UniProt P11511). The experiment in a line: qHTS assay to identify aromatase inhibitors (AID 743083). Note: nearly all actives have a fitted effect of over 55% in size. Note: potency is the fitted concentration of half-maximal effect.
The nature of assay [16]: qHTS assay to identify aromatase inhibitors - cell viability counter screen (AID 743084).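 Note: cells stimulated with testosterone during compound exposure; nearly all actives have a fitted effect of over 55% in size.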 Note: potency is the fitted concentration of half-maximal effect.
For assay [17], the target named is Aryl hydrocarbon receptor (Homo sapiens) (UniProt P35869). Nature of the assay: qHTS assay to identify small molecule that activate the aryl hydrocarbon receptor (AhR) signaling pathway (AID 743085).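 For activation: HG2L7.5c1 human HepG2 liver cells with stably integrated DRE-driven firefly reporter; series mostly up to about 70 µM.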 Note: nearly all actives have a fitted effect of over 15% in size. Note: potency is the fitted concentration of half-maximal effect. In outline:
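Stably transfected human liver carcinoma cells (HG2L7.5c1; 20 DRE-firefly luciferase) were incubated 5 h, dosed, and kept 24 h at 37C. Agonism was scored from increased luciferase luminescence.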

Assay [18] can be described thus: qHTS assay to identify small molecule phospholipidosis (PLD) inducers (AID 1259344; active = well fitted curve in the direction sought with a large enough effect; an effect the other way counts as inactive or inconclusive). In outline: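 Accumulated phospholipid, stained red by LipidTOX during 24 h compound treatment of HepG2 cells at 37 C, is quantified from images as pit number and intensity, normalised per cell using Hoechst-stained nuclei.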
Assay [19] concerns the target Nuclear receptor subfamily 1 group I member 2 (Rattus norvegicus) (UniProt Q9R1A7). Nature of the assay: Rat pregnane X receptor (rPXR) activation by small molecules, qHTS assay (AID 1346983). Note: nearly all actives have a fitted effect of over 20% in size. The settings on record: rPXR luciferase reporter cells, One-Glo luminescence, 24 h; max activation: stronger effect = higher value. In outline:
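Luminescent readout (One-Glo luciferase, 30 min room temperature) followed 24 hr compound treatment at 37 C of rPXR cells plated 2,000 per well and preincubated 5hr; qHTS format with compounds delivered in DMSO.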

Each structure is given as a SMILES string. Where “and” joins values, the source holds several entries; their conditions need not be identical. Identical values can stand only once. Inconclusive results are not listed. The source holds several records for some structures; these can differ, active in one and inactive in another. Calls of active or inactive are those of the source. Unless noted, calls come from the whole dose curve; as a rule, active = well fitted curve in the direction sought with a large enough effect in the repeat runs; inconclusive = weak or mixed curves; inactive = no such curve, though single readings can be large; an effect the other way counts as inactive or inconclusive.
% is set by controls: 0 for no effect and ±100 for the full control effect.

Nuclear receptor subfamily 1 group I member 2 (Rattus norvegicus), sequence (Q9R1A7 whole entry, looked up): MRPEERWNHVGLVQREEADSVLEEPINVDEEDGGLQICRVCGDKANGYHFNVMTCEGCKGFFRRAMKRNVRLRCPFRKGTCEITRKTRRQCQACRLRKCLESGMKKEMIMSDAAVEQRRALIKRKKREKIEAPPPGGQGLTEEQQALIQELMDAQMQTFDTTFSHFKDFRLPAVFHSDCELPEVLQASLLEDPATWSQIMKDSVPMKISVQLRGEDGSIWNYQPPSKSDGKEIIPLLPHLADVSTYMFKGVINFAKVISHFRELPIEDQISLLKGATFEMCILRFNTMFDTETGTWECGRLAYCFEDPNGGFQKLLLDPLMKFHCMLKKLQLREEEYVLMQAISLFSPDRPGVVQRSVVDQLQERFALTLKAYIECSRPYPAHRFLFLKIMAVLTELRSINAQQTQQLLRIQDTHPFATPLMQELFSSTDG
Aryl hydrocarbon receptor (Homo sapiens), sequence (P35869 whole entry, looked up): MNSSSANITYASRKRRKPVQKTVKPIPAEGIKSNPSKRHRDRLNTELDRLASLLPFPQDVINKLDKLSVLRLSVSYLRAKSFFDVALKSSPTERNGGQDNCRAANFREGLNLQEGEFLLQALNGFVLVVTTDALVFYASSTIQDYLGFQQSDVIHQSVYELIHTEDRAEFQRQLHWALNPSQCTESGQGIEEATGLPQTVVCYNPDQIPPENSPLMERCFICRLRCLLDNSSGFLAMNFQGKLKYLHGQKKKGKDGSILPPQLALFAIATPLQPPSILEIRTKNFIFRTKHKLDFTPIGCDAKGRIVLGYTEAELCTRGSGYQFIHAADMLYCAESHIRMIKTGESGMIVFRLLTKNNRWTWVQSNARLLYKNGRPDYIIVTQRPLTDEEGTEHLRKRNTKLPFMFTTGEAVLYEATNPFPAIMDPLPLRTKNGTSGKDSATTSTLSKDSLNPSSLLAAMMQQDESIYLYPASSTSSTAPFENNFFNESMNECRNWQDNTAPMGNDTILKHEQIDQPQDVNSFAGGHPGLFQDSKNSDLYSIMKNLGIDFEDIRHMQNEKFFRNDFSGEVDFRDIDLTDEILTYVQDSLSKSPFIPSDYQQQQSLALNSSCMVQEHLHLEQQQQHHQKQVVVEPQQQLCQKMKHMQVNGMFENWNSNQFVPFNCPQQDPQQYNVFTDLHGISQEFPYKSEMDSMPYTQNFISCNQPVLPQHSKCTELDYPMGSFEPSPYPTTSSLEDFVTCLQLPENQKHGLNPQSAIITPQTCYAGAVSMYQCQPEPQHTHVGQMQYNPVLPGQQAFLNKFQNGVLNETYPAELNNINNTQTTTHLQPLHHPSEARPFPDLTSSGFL
Aromatase (Homo sapiens), sequence (P11511 whole entry, looked up): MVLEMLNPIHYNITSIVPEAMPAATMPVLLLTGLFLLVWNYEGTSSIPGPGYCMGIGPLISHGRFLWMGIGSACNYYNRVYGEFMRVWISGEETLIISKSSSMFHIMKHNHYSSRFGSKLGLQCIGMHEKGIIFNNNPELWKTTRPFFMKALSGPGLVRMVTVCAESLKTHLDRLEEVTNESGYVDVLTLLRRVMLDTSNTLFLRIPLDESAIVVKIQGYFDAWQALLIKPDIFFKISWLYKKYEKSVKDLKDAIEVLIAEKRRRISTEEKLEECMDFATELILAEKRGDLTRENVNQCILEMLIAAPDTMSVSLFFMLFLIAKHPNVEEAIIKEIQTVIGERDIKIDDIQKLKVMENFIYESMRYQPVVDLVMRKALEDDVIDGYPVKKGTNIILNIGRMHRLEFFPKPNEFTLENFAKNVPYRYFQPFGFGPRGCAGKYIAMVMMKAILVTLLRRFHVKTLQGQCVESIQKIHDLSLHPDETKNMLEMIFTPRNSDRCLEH

As to `CC[C@H]1[C@@H]2C[C@H]3[C@@H]4N(C)c5ccccc5[C@]45C[C@@H](C2[C@H]5O)N3[C@@H]1O` (some centres undefined), the Potency entry in assay [1], in assay [2], in [3], in [4], in assay [6] and in [7] was “inactive” in each case. The Potency entry in [9], in [10], in assay [11], in [12], in assay [13] and in [14] was “inactive” in each case. The Potency entry (in assay [15]; with Aromatase (Homo sapiens); in assay [16]; in assay [17]; in [18]) was “inactive” in each case. Moreover, the call in [5] and in [8] was inactive. In addition, the max activation in assay [19] is 0.0648% (inactive).
Turning to `CCC1(c2ccccc2)C(=O)NC(=O)N(C(=O)c2ccccc2)C1=O` (centres undefined), the Potency result in assay [1], in assay [2], in assay [3], in assay [4], in [6] and in assay [7] was “inactive” throughout. Moreover, the Potency result in [9], in assay [10], in [11], in [12], in [13] and in assay [14] was “inactive” each time. The Potency entry (with Aromatase (Homo sapiens); in assay [16]; in assay [17]; in assay [18]) was “inactive” in each case. The outcome in assay [5] and in assay [8] was inactive. Besides, the max activation in [19] is -3.53% (inactive).
With `CCN(CC)C(=O)N[C@H]1C[C@@H]2c3cccc4[nH]cc(c34)C[C@H]2N(C)C1`, the Potency result in assay [1], in assay [2], in [3], in assay [4], in assay [6] and in assay [7] was “inactive” in each case. Besides, the Potency result in [9], in [10], in [11], in [12], in assay [13] and in assay [14] was “inactive” each time. For the same compound, the Potency entry (in assay [15]; with Aromatase (Homo sapiens); in [16]; in assay [18]) was “inactive” each time. The compound was classed as inactive in assay [5] and in [8]. For the same compound, the max activation in assay [19] was -1.74% (inactive).
For `CC(=O)Oc1ccc2c3c1O[C@H]1[C@@H](OC(C)=O)C=C[C@H]4[C@@H](C2)N(C)CC[C@@]341`, the Potency result in assay [1], in [2], in [3], in assay [4], in [6] and in assay [9] was “inactive” each time. Moreover, the Potency entry in assay [10], in assay [11], in [12], in [13], in assay [14] and in assay [15] was “inactive” in each case. In addition, the Potency entry (with Aromatase (Homo sapiens); in assay [16]; in assay [17]; in assay [18]) was “inactive” throughout. The compound was classed as inactive in assay [5] and in assay [8]. The max activation in [19] was 0.899% (inactive).
Take `O=C1Nc2ccc(Cl)cc2C(c2ccccc2Cl)=NC1O` (centres undefined): the Potency entry in assay [1], in [2], in assay [3], in assay [4], in assay [6] and in [7] was “inactive” each time. Further, the Potency result in [9], in [10], in assay [11], in assay [12], in assay [13] and in [14] was “inactive” each time. The Potency entry (in [15]; in the assay with Aromatase (Homo sapiens); in assay [16]; in [17]; in assay [18]) was “inactive” in each case. In addition, the compound was called inactive in assay [5] and in assay [8]. Further, the max activation in [19] was -2.09% (inactive).
For the compound `CC(=O)O[C@H]1CC[C@H]2[C@@H]3CCC4=CC(=O)CCC4=C3C=C[C@]12C`, the Potency entry in assay [1], in [2], in assay [3], in assay [4], in assay [6] and in [9] was “inactive” in each case. Moreover, the Potency result (in [10]; in [11]; in [12]; in assay [13]; in assay [15]; with Aromatase (Homo sapiens)) was “inactive” throughout. Moreover, the Potency entry in [16], in assay [17] and in [18] was “inactive” each time. The result in assay [5] and in [8] was inactive. Besides, the max activation in [19] was -1.98% (inactive).
On to `C[C@]12CC[C@H](OS(=O)(=O)O)CC1=CC[C@@H]1[C@@H]2CC[C@]2(C)C(=O)CC[C@@H]12`, for which the Potency entry in assay [1], in [2], in assay [3], in assay [4], in assay [6] and in assay [7] was “inactive” throughout. The Potency entry in assay [9], in assay [10], in assay [11], in assay [12], in [13] and in [14] was “inactive” each time. Further, the Potency entry (in [15]; with Aromatase (Homo sapiens); in assay [16]; in assay [17]; in assay [18]) was “inactive” throughout. The result in assay [5] and in [8] was inactive. For the same compound, the max activation in assay [19] is -3.4% (inactive).
Take `Cc1ccccc1-n1c(C)nc2ccccc2c1=O`: the Potency result in assay [1], in [2], in [3], in [4], in assay [6] and in [7] was “inactive” throughout. In addition, the Potency entry in assay [9], in [10], in assay [11], in assay [12], in assay [13] and in [14] was “inactive” throughout. In addition, the Potency result (in assay [15]; with Aromatase (Homo sapiens); in assay [18]) was “inactive” each time. Besides, the call in [5] and in [8] was inactive. Also, in assay [16], the Potency entry was “inactive and 24.1 µM (active)”. Besides, the max activation in assay [19] is 9.97% (inactive).
Regarding `COC(COC(N)=O)C1=C(N2CC2)C(=O)C(C)=C(N2CC2)C1=O` (centres undefined), the Potency entry in assay [1], in [3], in assay [4], in [6], in assay [7] and in [9] was “inactive” each time. Moreover, the Potency result in [10], in assay [11], in assay [12] and in assay [18] was “inactive” each time. Also, the Potency in [2] is 7.5 µM (active); in assay [13], 13.3 µM (active); in assay [14] it was 13.4 µM (active); in assay [15], 6.68 µM (active); with Aromatase (Homo sapiens), 21.1 µM (active); in assay [17] it was 29.8 µM (active). In addition, the compound was called inactive in assay [5] and in assay [8]. In addition, in [19], the max activation was -20.2% (inactive).
On to `COC([CH2][Hg])CNC(=O)c1ccccc1OCC(=O)O` (centres undefined), for which the Potency entry in assay [2], in assay [3], in assay [4], in assay [6], in assay [7] and in [9] was “inactive” throughout. The Potency entry in assay [10], in assay [11], in assay [12], in assay [13], in assay [14] and in assay [15] was “inactive” in each case. Also, the Potency result (with Aromatase (Homo sapiens); in assay [16]; in assay [18]) was “inactive” each time. The outcome in [5] and in [8] was inactive. The max activation in assay [19] is 7.87% (inactive).
For the compound `C#CC(C)(O)CC` (centres undefined), the Potency entry in [1], in [2], in assay [4], in assay [6], in assay [7] and in [9] was “inactive” in each case. Also, the Potency entry in assay [10], in assay [11], in [12], in assay [13], in [14] and in [15] was “inactive” in each case. Moreover, the Potency result (with Aromatase (Homo sapiens); in assay [16]; in [18]) was “inactive” in each case. Moreover, the result in assay [5] and in assay [8] was inactive. Besides, the max activation in [19] is -2.56% (inactive).

For the origin of these results see PubChem BioAssay (Tox21).
